Here are results for 40 compounds from PubChem BioAssay (NCATS).

SMILES strings stand for the structures. Where “and” joins values, the source holds several entries; their conditions need not be identical. Identical values can stand only once. Records with an inconclusive call do not appear. A number with no mark means an inactive call. Calls come from the whole dose curve; as a rule, active = well fitted activation curve with a large enough effect in the signal ratio; inconclusive = small, poorly fitted or top-dose-only effect, or a change in a side signal; inactive = flat fitted curve, though single readings scatter; the % refers to the signal ratio.

The test is described as follows: qHTS assay for small molecule activators of the nuclear factor-kappa B (NF-kB) signaling pathway (AID 651749). Note: series mostly up to about 77 µM; % of control where 0% means no effect. To be noted: NF-kB-bla ME-180 cells, beta-lactamase FRET ratio, 16 h; stronger effect = higher value. An excerpt:
National Center for Advancing Translational Sciences [NCATS] NIH Chemical Genomics Center [NCGC] U.S. Environmental Protection Agency [EPA] National Institutes of Environmental Health Sciences [NIEHS] National Toxicology Program [NTP] Assay Overview: Transcription factors and their stimulated target gene expression play pivotal roles across many cellular processes including responses to environmental stimuli. Proper regulation of associated pathways is critical to maintain cell health and function. Constitutive activation of transcription factor pathways has been implicated in tumors as it may block cellular functions such as apoptosis and lead to invasion and metastasis. One important transcription factor that stimulates gene expression in response to cytokines, UV radiation, and other stimuli is nuclear factor-kappa B (NF-kB). To measure activation of the NF-kB pathway, the NF-kB-bla ME-180 cell line stably expressed beta-lactamase reporter gene under the regulation of a NF-kB response element was obtained from Invitrogen. This assay allows measurement of the NF-kB pathway activity induced by compounds in a ME-180 cell line. This system quantitates NF-kB activity using a FRET-based assay system where beta-lactamase expression disrupts FRET, allowing for fluorescent measurement of activity.
Assay Protocol Summary: For toxicology screening, 2,000 cells in 5 uL/well were dispensed into black, clear-bottom 1536-well plates using a Multidrop Combi (Thermo Scientific) dispenser. Following transfer of 23 nL compound or DMSO vehicle by a pin tool, the plates were incubated 16 hr at 37C and 5% CO2.
In the case of `CC1(C)S[C@@H]2[C@H](NC(=O)COc3ccccc3)C(=O)N2[C@H]1C(=O)O`, the activation is -1.54%.

`O=C1c2ccccc2C(=O)C1c1ccc2ccccc2n1`: the activation was -1.78% and 4.34%. As for `CC1=C2[C@H](/C=C(\C)C(=O)O)CC[C@@H](C)[C@H]2CC1`, the activation is -1.71%. The result for `CCCCOCCO` reads 0.401% and -0.541% and 0.482%; that for `O=S(=O)(O)c1ccccc1`, 0.223%; that for `C=CCc1ccc(OC)c(OC)c1`, -0.295% and 0.286%.

With `O=C(O)c1ccccc1C(c1ccc(O)cc1)c1ccc(O)cc1`, the activation is -1.81% and -6.43%.

As to `O=NO`, the activation is -0.475% and 1.4%.

On to `CCO[Si](CCCN)(OCC)OCC`, for which the activation was -0.737% and -1.24%. Consider `Clc1cc(Cl)c(Cl)cc1Cl`, for which the activation is 0.515% and -2%. In the case of `c1ccc2c(c1)c1cccc3ccc4cccc2c4c31`, the activation was 2.08% and 3.95%. Regarding `C[Si](C)(C)O[Si](C)(C)O[Si](C)(C)C`, the activation is -3.32%. For `Cc1cccc([N+](=O)[O-])c1C` the value was -0.813% and -0.315%; for `C1OCOCO1`, -1.91%; for `Cc1ccccc1C`, -0.0827% and -0.301%. Take `C=CC(=C)CCC=C(C)C`: the activation was -0.615%. Take `Cc1cccc(O)c1`: the activation was -0.103% and -1.79%. For the compound `C=CC(C)(CCC=C(C)C)OC(C)=O` (stereo not given), the activation was -0.624%.

Take `CC12CCC(CC1=O)C2(C)C` (stereo not given): the activation is -0.0521% and -0.265%. `CCC(C)c1ccccc1O` (stereo not given): the activation was 0.327% and -0.174% and -0.563%. For `NC1=NC(S)C2N=CN=C2N1` (stereo not given) the value was 0.298%; for `CCO`, -0.227%.

`COc1ccc(/C=C/c2cc(OC)cc(=O)o2)cc1`: the activation is 1.78%.

In the case of `ClCCCl`, the activation is -0.0783% and -1.06% and -1.29%.

As for `COCC(=O)O`, the activation was 0.0746% and -0.444%. The result for `c1ccc2scnc2c1` reads -1.1%; that for `C=C(C)C1CC=C(C)C(O)C1` (stereo not given), -0.16%; that for `Nc1ccc(Cl)cc1Cl`, 0.288% and 1.41%. In the case of `CCCCC(CC)CN` (stereo not given), the activation is -0.627% and -0.116%. The result for `O=C(O)CCCCCCCCC(=O)O` reads -1.2%; that for `CC1(C)CC(N=C=O)CC(C)(CN=C=O)C1` (stereo not given), -0.293% and -0.0815%; that for `C=Cc1ccccc1Cl`, -1.19%.

Take `C=CCOC(=O)c1ccccc1C(=O)OCC=C`: the activation was -0.29% and -0.27%. On to `Nc1ccc(S(=O)(=O)O)cc1`, for which the activation is -0.239% and 0.0399%.

`C/C=C\c1ccc(OC)cc1`: the activation was -0.604%. The result for `O=C(O)CC(C(=O)O)C(CC(=O)O)C(=O)O` (stereo not given) reads -0.643% and 0.457%; that for `CC(C)=CCCC(C)CCO` (stereo not given), 0.223% and -0.597%; that for `c1ccccc1`, -0.601% [middle of 4 runs]. For `O=C(O)c1ccc(O)cc1O` the value was 0.834% and -0.343%. As for `Cc1c(N=C=O)cccc1N=C=O`, the activation is -0.751% and -0.0469%.
